This is a sample that favours compounds with a hit; in the whole collection about 6.5% have one here.
FMDV inh = foot and mouth disease virus antiviral activity; FMDV antiviral cell-based qHTS; Potency, µM (highest dose often 57.9 µM), for inactives: at the highest dose activity change, negative = inhibition, hits mostly inhibitors; 410,000 compounds, 1.2% hits; AID 1159524; calls by dose curve; tested in HEK293T cells; note: read-out not given here; potency is the fitted concentration of half-maximal effect; nearly all actives have a fitted effect of over 45% in size
Lassa entry inh = blocks Lassa virus binding to or entry into cells. Lassa virus pseudotype entry inhibition, cell reporter. Potency, µM (doses to about 37.9 µM), for the others: top-dose activity change, negative = inhibition, actives largely listed as inhibitors. 300,000 compounds, 1.2% hits; calls by dose curve; tested in HEK293 cells; note: potency is the fitted concentration of half-maximal effect; nearly all actives have a fitted effect of over 50% in size
Vaccinia mCherry = vaccinia inhibition (mCherry reporter); Vaccinia virus mCherry reporter infection, fluorescence; AID 720579; 310,000 compounds, 0.63% hits; Potency, µM (top dose mostly 36.5 µM), without a hit: at the top dose activity change, negative = inhibition, most hits filed as inhibitors; calls by dose curve; tested in A549 cells; note: potency is the fitted concentration of half-maximal effect; nearly all actives have a fitted effect of over 35% in size
HCMV antiviral = blocks human cytomegalovirus replication; HFF cells, HCMV-luciferase reporter, 72 h; hits give low values; activity change, negative = inhibition, % at 57.5 µM; 410,000 compounds, 4.5% hits; AID 1259415; in the data active = activity change below about -60%; inconclusive = no clear call, values can overlap the other calls; inactive = above about -39%
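Two compound doses tested in HFFs infected with HCMV-luciferase, MOI 1 PFU/cell, 72 h at 37C. Lysate luminescence read with OneGlo; data normalized against buffer-only and 10uM Salinomycin inhibitor controls.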
VACV Venus inh = vaccinia inhibition (Venus reporter) | AID 720580 | Potency, µM (highest dose often 36.5 µM), without a hit: at the highest dose activity change, negative = inhibition, hits mostly inhibitors | 330,000 compounds, 0.46% hits | Vaccinia virus Venus reporter expression, fluorescence; calls by dose curve; tested in A549 cells; note: potency is the fitted concentration of half-maximal effect; nearly all actives have a fitted effect of over 30% in size
MARV entry inh = Marburg virus entry inhibition; AID 540276; Marburg virus pseudotyped entry inhibition, cell reporter; 300,000 compounds, 1.8% hits; Potency, µM (highest dose often 37.8 µM), inactives show at the highest dose activity change, negative = inhibition, usual class: inhibitors; calls by dose curve; tested in HEK293 cells; note: potency is the fitted concentration of half-maximal effect
Starred values were filed as active, the others as inactive; i = inactive; ? = inconclusive; · = no result shown; [ ] = another dose, or the depositor's remark. % is set by controls: 0 for no effect and ±100 for the full control effect.

SMILES | FMDV inh | Lassa entry inh | Vaccinia mCherry | HCMV antiviral | VACV Venus inh | MARV entry inh
CC1CCN(C(C)C(=O)Nc2ccccc2-c2ccccc2)CC1 (stereo not given) | ? | -3.5% | -12.8% | -31.8 | -7.9% | 11.6µM*
CC1CCCN(c2cccc3c2S(=O)(=O)N([C@H](C)c2ccccc2)C[C@@H](COCc2ccccc2)O3)C1 (stereo not given in full) | · | · | · | -82.0* | · | ·
c1ccc2c(c1)Sc1ccccc1N2CC1CN2CCC1CC2 (stereo not given) | -17.2% | · | -11.1% | -60.4* | -10.9% | ·
O=c1c2sc3nc(N4CCOCC4)c4c(c3c2ncn1-c1ccccc1)CCCC4 | ? | ? | ? | -63.7* | ? | ?
CC1(C)Cc2c(sc3c2c(=N)n(Cc2ccco2)c(=O)n3Cc2ccc(F)cc2)CO1 | -20.9% | 7.08µM* | · | -15.1 | ? | ?
O=C(COc1cccc(Cl)c1)NCC(c1cccs1)N1CCOCC1 (stereo not given) | -9.6% | · | · | 0.0 | · | ·
Cc1cc(C(C)(C)C)oc1C(=O)N(CC(=O)NC1CCCC1)Cc1ccccc1 | · | -5.8% | -9.6% | -24.0 | -4.5% | -17.9%
CC1=C(C(=O)O)N2C(=O)C(NC(=O)c3ccc(F)cc3)C2SC1 (stereo not given) | -0.3% | · | · | 6.2 | · | ·
COc1ccc(C(=O)N/C(=C\c2ccccc2)C(=O)N2CCOCC2)cc1 | 5.0% | 9.6% | -0.6% | -34.5 | -12.7% | -1.0%
NC(=S)N/N=C/c1ncc(C(F)(F)F)cc1Cl | -15.5% | ? | 1.41µM* | · | -22.0%[7.34 µM] | ?
COc1cc2c[n+](C)c3c4ccccc4ccc3c2cc1OC | 8.5% | 26.5% | -13.8% | -81.5* | -10.8% | -6.5%
CSc1sc(C(=O)NCC2CC2)cc1S(=O)(=O)C(C)C | -16.1% | ? | -18.0% | -2.4 | -9.0% | -1.3%[46.1 µM]
COc1ccc(C(=O)NCC(=O)N=Nc2c(O)n(C)c3ccccc23)cc1OC | -9.3% | · | · | -60.8* | · | ·
Cc1cc(CCNC=O)c(C)c2c1oc1ccccc12 | 7.7% | ? | -23.1% | 59.0 | -7.1% | ?
CN1/C(=C\C=O)C(C)(C)c2ccccc21 | -9.7% | -23.7% | 11.1% | -28.7 | 7.5% | 5.2%[46.1 µM]
C=C1C(=O)[C@]23C[C@H]1CC[C@H]2[C@]1(C)[C@@H](OC(C)=O)CC[C@@](C)(C(=O)O)[C@H]1C[C@@H]3O | 0.0% | · | 5.01µM* | -65.5* | ? | ·
COc1ccc(NC(=O)C[C@H]2C(=O)N(CCc3ccccc3)C[C@@H]2Cc2ccccc2)cc1 | -18.2% | 15.8µM* | -4.6% | 20.4 | -12.5% | ·
CC1=C(n2c(=O)c(-c3ccccc3)nc3ccccc32)C(=O)Nc2ccccc2N1 | · | · | · | 16.9 | · | ·
CCNC(=O)/C(C#N)=C/c1c(N2CCCCCC2)nc2c(C)cccn2c1=O | -2.3% | 8.91µM* | ? | ? | ? | ?
Cc1cccc2sc(N(CCCN(C)C)C(=O)CCc3ccccc3)nc12 | -12.3% | ? | ? | -71.6* | ? | ?
COc1cc(/C=N/NC(=Nc2ccc(C)cc2)c2nc3ccccc3s2)ccc1O | 17.8µM* | 13µM* | · | -68.4* | · | ?
Cc1scc(C(=O)NNC(=S)NCC2CCCO2)c1-c1ccccc1 (stereo not given) | -17.7% | -2.1% | -0.8% | -62.0* | -12.9% | ?
O=C(Cn1c2ccccc2c(=O)c2ccccc21)N/N=C/c1cc([N+](=O)[O-])ccc1N1CCCCCC1 | 0.9% | -6.2% | -4.7% | -73.0* | -1.1% | ?
C/C(=C\c1ccco1)CN1CCOc2ccc(C(C)(O)COc3ccccc3)cc2C1 (stereo not given) | -8.3% | · | -10.6% | · | 4.6% | ·
CN(CC(=O)Nc1c(Cl)cccc1Cl)C(=O)Cc1ccsc1 | -8.5% | -10.1% | -19.7% | 0.4 | -8.2% | 7.3%
SMILES | FMDV inh | Lassa entry inh | Vaccinia mCherry | HCMV antiviral | VACV Venus inh | MARV entry inh
CC1CCN(C(=O)NC(=O)c2ccccc2)CC1 | 2.0% | · | · | -14.4 | · | ·
O=S(=O)(c1ccc(Br)s1)N1CCN(c2ccnc3cc(Cl)ccc23)CC1 | ? | -19.6% | -8.4% | -71.9* | -12.6% | ?
COc1ccc(-c2cc(C(F)F)n3ncc(C(=O)n4ccnc4C)c3n2)cc1 | 14.1µM* | -15.3% | -10.5% | 145.5 | ? | ?
NC(=O)c1nsc(C(=O)N(CCc2ccccc2)C(C(=O)NC2CCCC2)c2ccco2)c1N (stereo not given) | · | -20.0% | -3.1% | -60.1* | -15.0% | -23.0%
C[C@]12c3[nH]c4ccc(Cl)cc4c3CCN1C(=O)[C@@H](CC(=O)NCc1cccc(C(F)(F)F)c1)C[C@@H]2C(=O)N1CCCCC1 | ? | · | ? | -103.7* | ? | ·
c1ccc(Nc2nc(N3CCNCC3)nc(N3CCOCC3)n2)cc1 | -14.1% | 8.91µM* | -18.0% | 125.6 | -6.0% | 11.2µM*
CC(c1ccccc1)n1cnc2ccccc2c1=O (stereo not given) | -8.4% | 6.6%[46.1 µM] | -12.6% | -26.6 | -7.7% | 2.1%[46.1 µM]
Cc1ccc(/C=C2\SC(=S)N(CCCC(=O)NC3CCCC3)C2=O)cc1 | 15.8µM* | 1.12µM* | -9.9% | -60.8* | -13.2% | ?
CO[C@H]1[C@H](NC(=O)c2ccco2)c2ccccc2C12CCN(Cc1cccn1-c1ccccn1)CC2 | 0.6% | · | -16.2% | · | -3.8% | ·
O=C(N/N=C/c1ccc(OC(F)F)cc1OC(F)F)NC1CCCCC1 | -26.6% | 11.2µM* | -0.7% | -31.0 | -12.9% | 1.6%[46.1 µM]
O=C(O)/C=C/c1cnn(-c2ccccc2)c1 | -66.5% | 2.82µM* | -2.9% | 3.1 | -0.3% | ?
Oc1cc(NCc2ccc(Cl)cc2)cc2cccnc12 | -10.8% | · | · | -39.3 | · | ·
Cc1ccc(C)c(SCC(=O)NNC(=O)c2csc(N3CCOCC3)n2)c1 | 1.7% | · | · | -61.6* | · | ·
COC1C(O)C(OC2CC[C@]3(C=O)C4C(OC(C)=O)C[C@@]5(C)C(C6=CC(=O)OC6)CC[C@]5(O)C4CC[C@]3(O)C2)OC(C)C1OC(C)=O (stereo not given in full) | -8.2% | · | -7.5% | · | -3.8% | ·
C=CCCC1(C(=O)c2ccccc2)C(=O)C(CC=C(C)C)=C(OC)C(CC=C(C)C)(CCC=C(C)C)C1=O (stereo not given) | · | ? | · | · | · | -1.2%[14.2 µM]
CCC(N)(C(=O)O)c1ccc(C(=O)O)cc1 (stereo not given) | -4.2% | · | -2.8% | · | -10.3% | ·
Cc1sc2nc(-c3ccccn3)[nH]c(=O)c2c1-c1ccccc1 | 6.6% | ? | ? | -61.5* | -9.2% | ?
O=C(Cc1ccccc1)N1CCN=C1SCc1ccc([N+](=O)[O-])cc1 | ? | -2.4% | -26.5% | 17.7 | -19.2% | 3.1%
Cc1nc2c(=O)n(C)c(=O)n(C)c2nc1Cl | ? | ? | ? | -103.5* | -20.9% | 8.2µM*
COc1ccc(C(=O)NCc2nc(-c3ccccc3NC(=O)c3cc(C)oc3C)oc2C)cc1F | 2.8% | · | -11.1% | · | -8.2% | ·
CCCN(CC1CC1)C(=O)CSc1ncnc2sc(C)c(C)c12 | ? | -5.7% | -10.9% | -82.6* | -15.5% | 1.6%
